# Results published in the supplement of paper PMC6288085.
# Where a name gives a salt, the structure may show the parent alone. ± gives the uncertainty stated by the source.
# Tested on: Caenorhabditis elegans N2
# Assay: food intake (mean delta OD600 / animal over 72 h) with 50 uM loxapine co-treatment (OD600 units per animal); higher = more food eaten (less suppression of loxapine-induced hyperphagia)
# Details: first compound 33 µM, loxapine concentration 50 µM
# Description: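 C. elegans N2 adults (FUDR-sterilised, day 1) in 96-well plates fed gamma-irradiated bacteria. Each library drug (MedChemExpress FDA-approved library) at 33 uM was combined with loxapine at 50 uM. Food intake was measured as bacterial clearance: the change in OD600 from day 1 to 72 h, normalised per animal (mean over 14-21 wells of about 10-12 worms). Drugs flagged for bacterial lysis or sickness were excluded by the authors.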
row,SMILES,food intake
1,O=C(C1CCCCC1)N1CC(=O)N2CCc3ccccc3C2C1 (stereo not given) [praziquantel] + CN1CCN(C2=Nc3ccccc3Oc3ccc(Cl)cc32)CC1 [loxapine],0.0224 ± 0.0023
2,COC(=O)Nc1nc2cc([S+]([O-])c3ccccc3)ccc2[nH]1 (stereo not given) [oxfendazole] + CN1CCN(C2=Nc3ccccc3Oc3ccc(Cl)cc32)CC1 [loxapine],0.0214 ± 0.0037
3,O=P(O)(O)C(O)(Cn1ccnc1)P(=O)(O)O [Zoledronic acid (monohydrate)] + CN1CCN(C2=Nc3ccccc3Oc3ccc(Cl)cc32)CC1 [loxapine],0.0237 ± 0.003
4,CC[C@H]1OC(=O)[C@H](C)[C@@H](O[C@H]2C[C@@](C)(OC)[C@@H](O)[C@H](C)O2)[C@H](C)[C@@H](O[C@@H]2O[C@H](C)C[C@H](N(C)C)[C@H]2O)[C@](C)(O)C[C@@H](C)[C@@H]2N[C@@H](COCCOC)O[C@H]([C@H]2C)[C@]1(C)O [dirithromycin] + CN1CCN(C2=Nc3ccccc3Oc3ccc(Cl)cc32)CC1 [loxapine],0.0208 ± 0.0079
5,CNC(=O)[C@H](Cc1c[nH]c2ccccc12)NC(=O)[C@@H](CC(=O)NO)CC(C)C + CN1CCN(C2=Nc3ccccc3Oc3ccc(Cl)cc32)CC1 [loxapine],0.0195 ± 0.0054
6,CCOc1ccc(NC(C)=O)cc1 [phenacetin] + CN1CCN(C2=Nc3ccccc3Oc3ccc(Cl)cc32)CC1 [loxapine],0.0226 ± 0.0036
7,Nc1nc2c(ncn2COC(CO)CO)c(=O)[nH]1 [ganciclovir] + CN1CCN(C2=Nc3ccccc3Oc3ccc(Cl)cc32)CC1 [loxapine],0.0236 ± 0.0019
8,CC1(C)[C@H](C(=O)O)N2C(=O)C[C@H]2S1(=O)=O [sulbactam] + CN1CCN(C2=Nc3ccccc3Oc3ccc(Cl)cc32)CC1 [loxapine],0.0225 ± 0.0027
9,S=C=Nc1ccc(N=C=S)cc1 [p-Phenylene diisothiocyanate] + CN1CCN(C2=Nc3ccccc3Oc3ccc(Cl)cc32)CC1 [loxapine],0.0229 ± 0.0028
10,O=C(O)CCNC(=O)c1ccccc1 [betamipron] + CN1CCN(C2=Nc3ccccc3Oc3ccc(Cl)cc32)CC1 [loxapine],0.0228 ± 0.0023
11,CCOC(=O)/C=C(C)/C=C/C=C(C)/C=C/c1c(C)cc(OC)c(C)c1C [etretinate] + CN1CCN(C2=Nc3ccccc3Oc3ccc(Cl)cc32)CC1 [loxapine],0.0213 ± 0.0039
12,CC(C)(C)C(=O)C(Oc1ccc(Cl)cc1)n1ccnc1 (stereo not given) [climbazole] + CN1CCN(C2=Nc3ccccc3Oc3ccc(Cl)cc32)CC1 [loxapine],0.0235 ± 0.012
13,COc1cc(O)c(C(=O)c2ccccc2)cc1S(=O)(=O)O [sulisobenzone] + CN1CCN(C2=Nc3ccccc3Oc3ccc(Cl)cc32)CC1 [loxapine],0.0234 ± 0.0024
14,CC(C)NCC(O)COc1ccc(CCOCC2CC2)cc1 (stereo not given) [betaxolol] + CN1CCN(C2=Nc3ccccc3Oc3ccc(Cl)cc32)CC1 [loxapine],0.0265 ± 0.0022
15,CCN(CC)CCOC(=O)c1ccc(N)cc1 [procaine (hydrochloride)] + CN1CCN(C2=Nc3ccccc3Oc3ccc(Cl)cc32)CC1 [loxapine],0.0224 ± 0.0034
16,O=C(O)C1=C(CSc2nnnn2CS(=O)(=O)O)CS[C@@H]2[C@H](NC(=O)[C@H](O)c3ccccc3)C(=O)N12 [cefonicid (sodium)] + CN1CCN(C2=Nc3ccccc3Oc3ccc(Cl)cc32)CC1 [loxapine],0.0217 ± 0.018
17,c1ccc(C2CN3CCSC3=N2)cc1 (stereo not given) [tetramisole (hydrochloride)] + CN1CCN(C2=Nc3ccccc3Oc3ccc(Cl)cc32)CC1 [loxapine],0.0209 ± 0.0029
18,CO/N=C(\C(=O)N[C@@H]1C(=O)N2C(C(=O)O)=C(CSC(=O)c3ccco3)CS[C@H]12)c1csc(N)n1 [ceftiofur (sodium)] + CN1CCN(C2=Nc3ccccc3Oc3ccc(Cl)cc32)CC1 [loxapine],0.0225 ± 0.0037
19,CN(C)CCOC(c1ccccc1)c1ccccc1.Cn1c(=O)c2[nH]c(Cl)nc2n(C)c1=O [dimenhydrinate] + CN1CCN(C2=Nc3ccccc3Oc3ccc(Cl)cc32)CC1 [loxapine],0.0239 ± 0.0029
20,C[C@H]1c2cccc(O)c2C(=O)C2=C(O)[C@]3(O)C(=O)C(C(N)=O)=C(O)[C@@H](N(C)C)[C@@H]3[C@@H](O)[C@@H]21 [doxycycline] + CN1CCN(C2=Nc3ccccc3Oc3ccc(Cl)cc32)CC1 [loxapine],0.0161 ± 0.0037

row,SMILES,food intake
1,C[N+]1(C)CCC(=C(c2ccccc2)c2ccccc2)CC1 [diphenmanil (methylsulfate)] + CN1CCN(C2=Nc3ccccc3Oc3ccc(Cl)cc32)CC1 [loxapine],0.0235 ± 0.0021
2,CCCCNc1ccc(C(=O)OCCN(C)C)cc1 [tetracaine (hydrochloride)] + CN1CCN(C2=Nc3ccccc3Oc3ccc(Cl)cc32)CC1 [loxapine],0.0236 ± 0.0037
3,CC[C@H]1OC(=O)C[C@@H](O)[C@H](C)[C@@H](O[C@@H]2O[C@H](C)[C@@H](O[C@H]3C[C@@](C)(O)[C@@H](O)[C@H](C)O3)[C@H](N(C)C)[C@H]2O)[C@@H](CC=O)C[C@@H](C)C(=O)/C=C/C(C)=C/[C@@H]1CO[C@@H]1O[C@H](C)[C@@H](O)[C@@H](OC)[C@H]1OC [Tylosin] + CN1CCN(C2=Nc3ccccc3Oc3ccc(Cl)cc32)CC1 [loxapine],0.0219 ± 0.0051
4,CN(C)c1cc(NC(=O)CNC(C)(C)C)c(O)c2c1C[C@H]1C[C@H]3[C@H](N(C)C)C(O)=C(C(N)=O)C(=O)[C@@]3(O)C(O)=C1C2=O [tigecycline] + CN1CCN(C2=Nc3ccccc3Oc3ccc(Cl)cc32)CC1 [loxapine],0.0234 ± 0.0019
5,CN1CCC[C@H]1c1cccnc1 [L-nicotine] + CN1CCN(C2=Nc3ccccc3Oc3ccc(Cl)cc32)CC1 [loxapine],0.0212 ± 0.0058
6,Cc1cn([C@@H]2C[C@@H](O)[C@H](CO)O2)c(=O)[nH]c1=O [telbivudine] + CN1CCN(C2=Nc3ccccc3Oc3ccc(Cl)cc32)CC1 [loxapine],0.0219 ± 0.0023
7,NC(=O)c1cnccn1 [pyrazinamide] + CN1CCN(C2=Nc3ccccc3Oc3ccc(Cl)cc32)CC1 [loxapine],0.0222 ± 0.0034
8,CC(=O)Nc1ncc([N+](=O)[O-])s1 [nithiamide] + CN1CCN(C2=Nc3ccccc3Oc3ccc(Cl)cc32)CC1 [loxapine],0.0244 ± 0.0027
9,O=C(c1ccccc1)c1ccc2n1CCC2C(=O)O (stereo not given) [ketorolac (romethamine salt)] + CN1CCN(C2=Nc3ccccc3Oc3ccc(Cl)cc32)CC1 [loxapine],0.0225 ± 0.0034
10,CC(=O)NC(Cc1ccccc1)C(=O)O (racemic) [N-acetyl DL-phenylalanine] + CN1CCN(C2=Nc3ccccc3Oc3ccc(Cl)cc32)CC1 [loxapine],0.0223 ± 0.0049
11,CO/N=C(\C(=O)N[C@@H]1C(=O)N2C(C(=O)O)=C(CSc3nc(=O)c(O)nn3C)CS[C@H]12)c1csc(N)n1 [ceftriaxone (sodium salt)] + CN1CCN(C2=Nc3ccccc3Oc3ccc(Cl)cc32)CC1 [loxapine],0.0251 ± 0.0082
12,Cc1cc(C)cc(OCC2CNC(=O)O2)c1 (stereo not given) [metaxalone] + CN1CCN(C2=Nc3ccccc3Oc3ccc(Cl)cc32)CC1 [loxapine],0.0236 ± 0.003
13,Cc1cc(C)c2c(c1)[C@@H](N(Cc1cc(C(F)(F)F)cc(C(F)(F)F)c1)c1nnn(C)n1)CCCN2C[C@H]1CC[C@H](C(=O)O)CC1 [Evacetrapib] + CN1CCN(C2=Nc3ccccc3Oc3ccc(Cl)cc32)CC1 [loxapine],0.0229 ± 0.0033
14,CC(C)(C)C(=O)OCOC(=O)[C@@H]1N2C(=O)[C@@H](/N=C/N3CCCCCC3)[C@H]2SC1(C)C [pivmecillinam (hydrochloride)] + CN1CCN(C2=Nc3ccccc3Oc3ccc(Cl)cc32)CC1 [loxapine],0.0244 ± 0.0027
15,Cc1cccc(C)c1OCC(=O)N[C@@H](Cc1ccccc1)[C@@H](O)C[C@H](Cc1ccccc1)NC(=O)[C@H](C(C)C)N1CCCNC1=O [lopinavir] + CN1CCN(C2=Nc3ccccc3Oc3ccc(Cl)cc32)CC1 [loxapine],0.0209 ± 0.0084
16,O=C(Nc1c(Cl)cncc1Cl)c1ccc(OC(F)F)c(OCC2CC2)c1 [roflumilast] + CN1CCN(C2=Nc3ccccc3Oc3ccc(Cl)cc32)CC1 [loxapine],0.0214 ± 0.0055
17,CC(=O)O[C@H]1Cc2ccccc2N(C(N)=O)c2ccccc21 [eslicarbazepine (acetate)] + CN1CCN(C2=Nc3ccccc3Oc3ccc(Cl)cc32)CC1 [loxapine],0.0232 ± 0.0043
18,OCCN1C[C@H](O)[C@@H](O)[C@H](O)[C@H]1CO [miglitol] + CN1CCN(C2=Nc3ccccc3Oc3ccc(Cl)cc32)CC1 [loxapine],0.0214 ± 0.005
19,Cc1ccnc(NS(=O)(=O)c2ccc(N)cc2)n1 [sulfamerazine] + CN1CCN(C2=Nc3ccccc3Oc3ccc(Cl)cc32)CC1 [loxapine],0.0224 ± 0.0031
20,[F-].[Na+] [sodium fluoride] + CN1CCN(C2=Nc3ccccc3Oc3ccc(Cl)cc32)CC1 [loxapine],0.0241 ± 0.0018
